Values joined by “and” are separate entries in the source; they are usually repeats but may differ in a detail not shown here. Identical values can stand only once. Compounds without any hit were thinned out: in the full panel of roughly 83,000, 20% have a hit.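 Interpretation: 100, growth as untreated; towards 0, rising growth inhibition; 0, no net growth; 0 to -100, cell death. Compounds scoring below 10 were considered active.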 Active and inactive are the calls of the source.

Our source for the growth values is PubChem BioAssay (NCI).

The first assay has as its system DU-145 prostate. In words: NCI-60 one-dose screen, 48 h (100 = growth as untreated, 0 = no growth, -100 = all killed). The settings on record: 10 µM unless noted.
In the case of `CN(Cc1ccccc1)c1nc(Cl)c(C2CC(c3ccc4c(c3)OCO4)=NN2c2cc(Cl)cc(Cl)c2)s1` (configuration not stated), the growth was 101% (inactive). Turning to `COc1ccc(C2Nc3nc(SC)nc(N)c3N=C3c4ccccc4CCC32)cc1` (configuration not stated), the growth is 70.9% (inactive). For `CCN(CC)CCOc1ccc(/C(=C(\Cl)c2ccccc2)c2ccccc2)cc1`, the growth was 74.6% (inactive) and 103% (inactive).

With `O=C1/C(=C/c2ccccc2)CN(C(=O)C(Cl)Cl)C/C1=C\c1ccccc1`, the growth is -14.3% (active). With `Cc1ccc(S(=O)(=O)OC[C@@]2(C)CC[C@]3(C)CC[C@]4(C)C(=CC[C@@H]5[C@@]6(C)CCCNC(C)(C)[C@@H]6CC[C@]54C)[C@@H]3C2)cc1`, the growth is -90.7% (active). For `O=C1/C(=C/c2cn(-c3ccccc3)nc2-c2ccccc2)SC(=S)N1c1ccc(Cl)cc1`, the growth was 74.6% (inactive). `O=c1ccc2nc(-c3ccccn3)nn(-c3ccccc3)c-2c1`: the growth is 91% (inactive).

Regarding `C[C@@H]1CC[C@@H]2[C@@H]1[C@H](OC(=O)/C=C/c1ccccc1)[C@]1(c3ccccc3)C[C@@H](NC(=O)CO)[C@@]2(C)O1`, the growth is 107% (inactive).

Another assay relates to K-562 leukemia. The description is as above. The note with it: 10 µM unless noted.
As to `COc1ccc2c(c1)c(-c1nc(-c3c[nH]c4c(Cl)nccc34)cs1)cn2C`, the growth was 90.8% (inactive). For the compound `C[C@]12CCc3c(ccc4cc(O)ccc34)[C@@H]1C[C@H](O)[C@@H]2O`, the growth is 105% (inactive). Regarding `ON=C1CCCCCCCC1`, the growth is 88.5% (inactive) and 108% (inactive).

For `CCCCCCCCCCCCCCCC[N+](C)(C)CCN(Cc1ccc(OC)cc1)c1ncccn1`, the growth is 35.5% (inactive). Still for that read-out and setting: the result for `Cc1nc2sc(C(=O)Nc3cccc4ncccc34)c(N)c2cc1C(C)O` (configuration not stated) reads 28.8% (inactive); that for `C=C[C@]1(C)C=C2CC[C@@H]3C(C)(C)C(=O)CC[C@@]3(C)[C@@H]2CC1`, 95.3% (inactive). Consider `CC[C@H](C)[C@H](NC(=O)[C@H](CCCCN)NC(=O)[C@H](CCCCN)NC(=O)[C@@H](NC(=O)[C@@H](NC(=O)[C@@H](N)Cc1cnc[nH]1)[C@@H](C)CC)[C@@H](C)CC)C(=O)N[C@@H](CCCNC(=N)N)C(=O)N[C@H](C(=O)N[C@@H](Cc1c[nH]c2ccccc12)C(=O)N[C@@H](Cc1ccc(O)cc1)C(=O)N[C@@H](CCCNC(=N)N)C(=O)N[C@@H](CCCCN)C(=O)N[C@@H](C)C(=O)N[C@@H](Cc1c[nH]c2ccccc12)C(=O)N[C@@H](Cc1cnc[nH]1)C(=O)N[C@H](C(=O)N[C@@H](CC(C)C)C(=O)NCC(=O)N[C@@H](CCCCN)C(=O)N[C@H](C(N)=O)C(C)C)C(C)C)[C@@H](C)O`, for which the growth is 67.9% (inactive).

With `CC(=O)N1N=C(c2ccc(F)cc2)CC1c1sc(N(C)Cc2ccccc2)nc1Cl` (configuration not stated), the growth is 75.1% (inactive). As for `Cn1ccnc1CN1CCSC(C(=O)Nc2ccccc2)C1` (configuration not stated), the growth was 92.1% (inactive). On to `COc1ccc(/C=C2/C(=O)N=C3N2NC(c2ccccc2)=CN3c2ccccc2)cc1`, for which the growth is 108% (inactive). In the case of `Cc1oc2c(Cc3ccc(NC(=O)c4ccc(Cl)cc4)cc3)ncnc2c1C(=O)NO`, the growth is 78.3% (inactive). With `CCN1CCN(C(=O)[C@]23CC[C@@H](C)[C@H](C)[C@@H]2C2=CC[C@@H]4[C@@]5(C)CCC(=O)C(C)(C)[C@@H]5CC[C@@]4(C)[C@]2(C)CC3)CC1`, the growth was 2.78% (active). With `CC/C=C\C/C=C\C[C@H](O)C/C=C1/C(=O)C=C[C@@H]1C/C=C\CCCC(=O)OC`, the growth is 3.6% (active). For the compound `COc1ccc(-c2nnc3n(C)c(=O)c4ccccc4n23)cc1O`, the growth is 9.1% (active). Still for that read-out and setting: the result for `Cc1ccc(NC(=O)c2ccc(CN3CCN(C)CC3)cc2)cc1Nc1nccc(-c2cccnc2)n1` reads 2.02% (active). Same read-out and setting: under `OCCN1CCN(CC/C=C2\c3ccccc3Sc3ccc(Cl)cc32)CC1` stands -90.8% (active) and -68.9% (active).

`COc1cc(-c2nn(-c3cccc(NC(=O)CCN4CCN(C)CC4)c3)cc2-c2ccncc2)ccc1Cl`: the growth was -10.4% (active).

Regarding `Cc1cnc(C(=O)NNc2nc3sc4c(c3c(=O)[nH]2)C(C)CCC4)cn1` (configuration not stated), the growth is 14% (inactive). For `Cc1nc(-n2[nH]c(=O)ccc2=O)sc1N=Nc1ccccc1`, the growth was 101% (inactive). As to `CC(=O)c1c(C)nc(SCC(=O)Nc2ccc(Cl)cc2)n1-c1ccc(Cl)cc1`, the growth was 83% (inactive). As for `C[N+]1=C(/C=C\C=C\c2ccccc2)C(C)(C)c2ccccc21`, the growth was 4.69% (active). For `COc1cc(/C=C(/c2ccccc2)[N+](=O)[O-])c(OC)c2c1OCO2`, the growth was 0.225% (active). `C=C1C(=O)O[C@H]2[C@H]1CC/C(COC(=O)NCCCCNC(=O)OC/C1=C/CC[C@@]3(C)O[C@H]3[C@H]3OC(=O)C(=C)[C@@H]3CC1)=C\CC[C@@]1(C)O[C@@H]21`: the growth was 4.14% (active). Take `COc1ccc(N2CCN(S(=O)(=O)c3oc(-c4ccccc4)nc3C#N)CC2)cc1`: the growth was 15.3% (inactive). In the case of `COc1ccc(-c2cc3cnc4ccccc4c3oc2=O)cc1`, the growth was 28.1% (inactive). `CCOC(=O)c1nc2c3ccccc3cnn2c1C(=O)c1ccc(OC)cc1`: the growth was 96.9% (inactive). Take `Cc1ccc2c(c1)C(C)Cc1c(ncnc1-n1cnc3cc(C)ccc31)N2C` (configuration not stated): the growth was 6.54% (active). Still for that read-out and setting: the result for `CCN1C(=O)N(c2ccccc2)C2NC(=S)N(/N=C/C=C/c3ccccc3)C21` (configuration not stated) reads 8.8% (active); that for `COc1ccc(-c2[nH]c3ccccc3c2-c2ccc(OC)cc2)cc1`, 3.69% (active). In the case of `COc1ccc(Cn2cc(C(=O)Nc3cccnc3Nc3ccccc3)nn2)cc1`, the growth was 108% (inactive). With `CSc1nnc(-c2cc3c([nH]c4ccccc43)c(-c3cccc(O)c3)n2)n1-c1ccc(C)cc1`, the growth is 10.2% (inactive).

For `CN(Cc1ccccc1)c1nc(Cl)c(C2CC(c3ccc4c(c3)OCO4)=NN2c2cc(Cl)cc(Cl)c2)s1` (configuration not stated), the growth was 90.2% (inactive). As for `COc1ccc(C2Nc3nc(SC)nc(N)c3N=C3c4ccccc4CCC32)cc1` (configuration not stated), the growth is 84.5% (inactive). On to `CCN(CC)CCOc1ccc(/C(=C(\Cl)c2ccccc2)c2ccccc2)cc1`, for which the growth is -2.92% (active) and 28% (inactive). On the same count and under the same terms, under `O=C1/C(=C/c2ccccc2)CN(C(=O)C(Cl)Cl)C/C1=C\c1ccccc1` stands 2.57% (active). With `Cc1ccc(S(=O)(=O)OC[C@@]2(C)CC[C@]3(C)CC[C@]4(C)C(=CC[C@@H]5[C@@]6(C)CCCNC(C)(C)[C@@H]6CC[C@]54C)[C@@H]3C2)cc1`, the growth was -39.5% (active). In the case of `O=C1/C(=C/c2cn(-c3ccccc3)nc2-c2ccccc2)SC(=S)N1c1ccc(Cl)cc1`, the growth was 63.8% (inactive). As for `O=c1ccc2nc(-c3ccccn3)nn(-c3ccccc3)c-2c1`, the growth is -8.79% (active). Consider `C[C@@H]1CC[C@@H]2[C@@H]1[C@H](OC(=O)/C=C/c1ccccc1)[C@]1(c3ccccc3)C[C@@H](NC(=O)CO)[C@@]2(C)O1`, for which the growth is 84.4% (inactive).
